Results taken from PubChem BioAssay AID1578 (Sanford-Burnham Center for Chemical Genomics, 2009).
Screen size: about 290,000 compounds; about 3,000 (1%) were called active. No stated cut-off is given here; in the data, active means inhibition mostly above about 36% (no sharp cut-off); inactive means mostly below about 34%. The full list was thinned out, with actives kept by preference.

Experiment: NOD1 signaling inhibitors, primary screen, cell-based, luminescence, uHTS (AID 1578);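 further: HEK-293T reporter cells stimulated with the NOD1 agonist gamma-tri-DAP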
Conditions: NOD1-driven NF-kB luciferase reporter cells, at 4 µM, active compounds read high
In the case of Cc1ccc(C)c(C(=O)N(C)CC(=O)Nc2ccccc2C(F)(F)F)c1, the inhibition was 35.4% (inactive). In the case of Cc1cc(N/N=C/c2ccccc2F)nc(NCc2ccccc2)n1, the inhibition was -2.7% (inactive). In the case of Clc1cccc(-c2nn3c(-c4ccncc4)nnc3s2)c1, the inhibition was -14% (inactive). In the case of COc1ccc2c(C)cc(SCC(=O)Nc3cc(C(N)=O)cc(C(N)=O)c3)nc2c1, the inhibition was -7% (inactive). With CC(C)(C)OC(=O)NC(Cc1ccccc1)C(=O)N1CCC(C(=O)NCC(=O)Nc2ccc(F)cc2)CC1 (stereo not drawn) the inhibition was -18% (inactive). In the case of CC1CCN(C(=O)c2cc3ccccc3c(=O)o2)CC1, the inhibition was -21.4% (inactive). For COC(=O)C(C)(C)ONC(=O)Nc1ccc([N+](=O)[O-])cc1, the inhibition was -7% (inactive). For O=C(c1cccs1)c1no[n+]([O-])c1C(=O)c1cccs1, the inhibition was 98.1% (active). For O=C(CCl)Nc1ccc(N=Nc2ccccc2)cc1, the inhibition was 107% (active). With CN(CCCC(=O)N1CCCC(C(N)=O)C1)S(=O)(=O)c1ccc(F)cc1 (stereo not drawn) the inhibition was -19.1% (inactive). For O=C(C[N+]1(CC#Cc2ccccc2)CCCCC1)c1ccccc1, the inhibition was 47.4% (active). For c1ccc(Nc2ccnc(Nc3ccccc3)n2)cc1, the inhibition was 8.8% (inactive). With Cc1ccc(Nc2ccccc2N)cc1 the inhibition was 59.7% (active). For N#Cc1nc(Cc2ccccc2)oc1NCc1cccnc1, the inhibition was -33.9% (inactive). With CCCCCCCCOC(=O)C(NC(=O)CCC(=O)Nc1ccc(S(N)(=O)=O)cc1)C(O)c1ccccc1 (stereo not drawn) the inhibition was -2.4% (inactive). For C=CCN(c1ccccc1)S(=O)(=O)c1ccc(Cl)c(C(=O)OCC(=O)N(C)C2CCS(=O)(=O)C2)c1 (stereo not drawn), the inhibition was -31.4% (inactive). With OCCN1CCN(c2ncnc3sc(-c4ccccc4)cc23)CC1 the inhibition was -0.1% (inactive). With Cc1ccc(-c2nc(C=Nc3ccccc3)c(O)o2)cc1 the inhibition was -33.7% (inactive). For Cc1ccc(S(=O)(=O)N2CCCCC2C(=O)N(C)c2ccccc2)cc1 (stereo not drawn), the inhibition was -15.4% (inactive). In the case of O=[N+]([O-])c1cc(S(=O)(=O)NCCN2CCOCC2)ccc1Sc1nnnn1-c1ccccc1, the inhibition was 46.1% (inactive). In the case of CCc1ccc2[nH]c(=O)c(CN(CCCN3CCOCC3)C(=O)Nc3ccc(Cl)cc3)cc2c1, the inhibition was -9.8% (inactive). For NC(=O)COC(=O)c1ccc(NS(=O)(=O)c2ccc3c(c2)OCCO3)cc1, the inhibition was -9.9% (inactive). With COc1cc(C=C(c2nc3ccccc3s2)c2nc3ccccc3s2)ccc1O the inhibition was 7.4% (inactive). With COc1ccc(-c2csc3ncnc(Nc4ccc(O)cc4)c23)cc1 the inhibition was 15.8% (inactive). With O=C(O)CCC(=O)Nc1cccc(-c2nnc(-c3ccccc3)o2)c1 the inhibition was 15.5% (inactive). With O=C(Cc1n[nH]c(=O)c2ccccc12)Nc1cccc(S(=O)(=O)N2CCCC2)c1 the inhibition was 0.5% (inactive). For Cc1ncoc1C(=O)N1CCCC(CCC(=O)NCc2ccc(F)c(F)c2)C1 (stereo not drawn), the inhibition was -31.1% (inactive). For CN(C)S(=O)(=O)c1ccc(Cl)c(NC(=O)COC(=O)CN2C(=O)C3CCCCC3C2=O)c1 (stereo not drawn), the inhibition was -45.6% (inactive). For COC(=O)C1C2C=CC3(CN(CCc4ccccc4)C(=O)C13)O2 (stereo not drawn), the inhibition was -14.5% (inactive). In the case of O=S(=O)(NC1CCCC1)c1cccc(-c2nnc(-c3ccccc3)o2)c1, the inhibition was -5.3% (inactive). With c1ccc(-c2nc3ccccc3[nH]2)cc1 the inhibition was -1.5% (inactive). For CN1CCN(CC(=O)Nc2nnc(-c3cccs3)s2)CC1, the inhibition was -26.2% (inactive). With COc1ccc(/C=N/NC(=O)c2ccc(Br)cc2)c(OC)c1 the inhibition was -40.4% (inactive). In the case of COC(=O)c1c(N2C(=O)Nc3ccccc3N2O)sc(C)c1C, the inhibition was -21.8% (inactive). For O=C1Nc2cccnc2N(C(=O)CCl)c2ccccc21, the inhibition was 50.5% (active). In the case of C=CCOC(=O)C1=C(C)Nc2nnnn2C1c1cc(OC)ccc1OC (stereo not drawn), the inhibition was -1.8% (inactive). In the case of Cc1cc(C)c(C)c(/C=C(/C#N)C(N)=S)c1C, the inhibition was 14.2% (inactive). In the case of O=c1c(/C=N\NS(=O)(=O)c2ccccc2)coc2ccc(Cl)cc12, the inhibition was 69.9% (active). In the case of O=C(Nc1nc2ccccc2[nH]1)c1ccccc1F, the inhibition was 77.3% (active). For Cc1cc(C(=O)O)sc1C, the inhibition was -16.5% (inactive). For CCC(=O)Nc1cccc(C2=NOC3(C2)C[C@H](C(N)=O)N(C(=O)Cc2ccc([N+](=O)[O-])cc2)C3)c1 (stereo partly drawn), the inhibition was 0% (inactive). With Nc1cc(-c2ccc(Br)cc2)nn1Cc1ccccc1 the inhibition was 46.7% (active). In the case of CCCCS(=O)(=O)C1CCS(=O)(=O)C1 (stereo not drawn), the inhibition was -31.7% (inactive). With O=C(CCCc1ccccc1)NCCCc1ccccc1 the inhibition was -23.7% (inactive). With O=C(NCc1ccccc1)C1CCN(c2nc(-c3ccccc3)nc3c2CCC3)CC1 the inhibition was 15.8% (inactive). With Cc1nn(-c2ncc(C(F)(F)F)cc2Cl)c(=O)n1-c1c(F)cccc1F the inhibition was -38.4% (inactive). For O=Nc1c(O)n(Cc2cccc(Cl)c2)c2ccccc12, the inhibition was 34.1% (inactive). For Cc1sc(Cc2nc(O)cs2)nc1-c1ccccc1, the inhibition was 97.9% (active). With O=C(NCc1ccccc1OC(F)(F)F)C1CCC(=O)N(CCc2ccccn2)C1 (stereo not drawn) the inhibition was -25.8% (inactive). With CCOC(=O)N1CCN(C/C(C)=C/c2ccccc2)CC1 the inhibition was -12% (inactive). With CC1=CN2C(=N)/C(=C/c3ccc(Sc4ccc(C)cc4)o3)C(=O)N=C2S1 the inhibition was -6.2% (inactive). In the case of COc1ccc(C)cc1NS(=O)(=O)c1ccc(-c2cnc(C3CC3)o2)cc1, the inhibition was 25.1% (inactive). With Cc1ccc(C(=O)/C=C/c2ccccc2)o1 the inhibition was -0.9% (inactive). For Cc1cccc(CS(=O)(=O)c2ncc(Cl)c(C(=O)NCc3ccccc3)n2)c1, the inhibition was 34.5% (inactive). With CCOC(=O)CNC(=O)CSc1ncnc2c1cnn2Cc1ccccc1 the inhibition was 55.8% (active). With O=C(/C=C/c1ccccc1)NC1CCS(=O)(=O)C1 (stereo not drawn) the inhibition was -20% (inactive). In the case of Cc1ccc(S(=O)(=O)N2CCCC2)cc1C(=O)NCc1ccccn1, the inhibition was -26.2% (inactive). For O=c1nc(SCc2cccc(C(F)(F)F)c2)nc2ccccn12, the inhibition was -17.7% (inactive). With CN(C)c1nc2ncn(Cc3ccccc3)c2c(=O)[nH]1 the inhibition was 5.2% (inactive). In the case of NS(=O)(=O)c1ccc(CCNC(=O)c2cc(-c3cc(Cl)ccc3O)n[nH]2)cc1, the inhibition was -5.8% (inactive). With CC(C)Sc1nnc(NC(=O)C2CC2)s1 the inhibition was 37.9% (active). For CN(C)CCCn1c(N)c(C#N)c2nc(C#N)c(C#N)nc21, the inhibition was 76.3% (active). With CCC(=O)Nc1cccc(-c2cnc3ccccc3n2)c1 the inhibition was -54.6% (inactive). For CCN1CCN(c2nc3ccccc3nc2C(C#N)C(=O)OC2CCCCC2)CC1 (stereo not drawn), the inhibition was 81.8% (active). In the case of Cc1ccc(NC(=O)c2sc(C)nc2C)c(C)c1, the inhibition was -0.8% (inactive). In the case of CCCCNC(=O)Cn1c(-c2ccc(OC)cc2)noc1=O, the inhibition was -2.3% (inactive). With O=C(CCl)Nc1ccc(N2CCCCCC2)cc1 the inhibition was 65.3% (active). For Cc1c(CN(C)Cc2cn(C)nc2-c2ccccc2F)[nH]c2ccccc12, the inhibition was -13.2% (inactive). In the case of Cc1cc(C)c2cc(CN(CCO)Cc3nnnn3Cc3ccccc3)c(=O)[nH]c2c1, the inhibition was -12.5% (inactive). For COc1cccc(CN(C)CC(=O)NCc2ccccc2Cl)c1, the inhibition was 8.1% (inactive). For Nc1nc(-c2ccccc2)c(N=Nc2cccc3ccccc23)s1, the inhibition was -6.2% (inactive). For c1ccc(Oc2cnc3ccccc3n2)cc1, the inhibition was 13.1% (inactive). With CCOC(=O)C1(Cc2ccc(OC)cc2)CCN(C(=O)CCn2cccn2)CC1 the inhibition was 1.1% (inactive). With Cc1nc2ccc(NC(=O)c3cccs3)cc2c(=O)n1Cc1ccc(Cl)cc1 the inhibition was 23% (inactive). With Cc1[nH]c2ccccc2c(=O)c1C(=O)/C=C/c1ccccc1 the inhibition was 79.7% (active). In the case of COc1ccnc(Oc2ccc(F)cc2)c1C(=O)N/C=N/OCc1ccc(F)cc1, the inhibition was -24% (inactive). In the case of COc1cc(O)cc2cc3c(c(O)c12)C(=O)CC(C)(O)O3 (stereo not drawn), the inhibition was 51.8% (active). In the case of COc1ccc(C2NCCc3cc(OC)c(OC)cc32)cc1OC (stereo not drawn), the inhibition was -2.7% (inactive). In the case of COc1cc(SC)ccc1C(=O)Nc1cccc(C)n1, the inhibition was -70% (inactive). For CCOC(=O)c1c(-c2ccccc2)csc1NC(=O)C(C)NCc1ccco1 (stereo not drawn), the inhibition was 1.6% (inactive). In the case of O=C(Nc1cccc(O)c1)c1ccc([N+](=O)[O-])cc1Cl, the inhibition was -22.7% (inactive). With O=C(CSc1nnc(CNC(=O)c2cccs2)o1)Nc1ccc(Br)cc1 the inhibition was -31.8% (inactive). For COc1ccc(C(CC(=O)O)NC(=O)c2cccs2)cc1 (stereo not drawn), the inhibition was -11.2% (inactive). With Cc1cc(NC(=O)c2ccccc2)n(-c2nc3ccccc3[nH]2)n1 the inhibition was -15% (inactive). With CCc1ccc(NC(=O)CN(c2ccccc2)S(=O)(=O)N(C)C)cc1 the inhibition was -17.6% (inactive). In the case of COc1ccc(/C=N/NC(=O)CCn2nnc3ccccc32)cc1, the inhibition was -3.7% (inactive). For COc1ccc2[nH]c(=O)c(CN(CC3CCCO3)C(=S)Nc3cccc(C)c3)cc2c1 (stereo not drawn), the inhibition was 46.6% (active). With COc1ccc(Nc2nc3ccccc3nc2NS(=O)(=O)c2cccs2)c(OC)c1 the inhibition was 18% (inactive). For CCn1c(SCC(=O)NC2CCCCC2)nnc1-c1ccccn1, the inhibition was 2.9% (inactive). In the case of O=C(O)c1cc(-c2ccco2)nc2cc3ccccc3cc12, the inhibition was -6.3% (inactive). For O=C(NC(=S)Nc1ccccn1)c1ccccc1, the inhibition was -7.6% (inactive). For COc1ccc(CCNC(=O)CCn2c(SCC#N)nc3ccccc3c2=O)cc1OC, the inhibition was 10.3% (inactive). In the case of N#C/C(=C\c1ccc([N+](=O)[O-])cc1)c1nc(C2CC2)cs1, the inhibition was -14.9% (inactive).
